Experimental data: PubChem BioAssay (Tox21)
Results filed as inconclusive are left out. Values without a mark were called inactive. Activity calls are given as the source filed them. Calls come from the whole dose curve.

assay: qHTS assay for small molecule agonists of the p53 signaling pathway (AID 651631); conditions: HCT-116 p53RE-bla reporter, beta-lactamase FRET ratio, 16 h; series mostly up to 73.3 µM; activation: at the top concentration; note: nearly all actives have a fitted effect of over 15% in size
Text: U.S. Tox21 Program National Center for Advancing Translational Sciences [NCATS] NIH Chemical Genomics Center [NCGC] U.S. Environmental Protection Agency [EPA] National Institutes of Environmental Health Sciences [NIEHS] National Toxicology Program [NTP] U.S. Food and Drug Administration [FDA] Tox21 Assay Overview: p53, a tumor suppressor protein, is activated following cellular insult, including DNA damage and other cellular stresses. The activation of p53 regulates cell fate by inducing DNA repair, cell cycle arrest, apoptosis, or cellular senescence. The activation of p53, therefore, is a good indicator of DNA damage and other cellular stresses. The CellSensor p53RE-bla HCT-116 cell line (Invitrogen) contains a stably integrated beta-lactamase reporter gene under control of the p53 response elements. The activation of the reporter gene under culture conditions can be detected by fluorescence intensity. This cell line was used to screen the Tox21 compound library in a 1536-well plate format and to identify agonists that activate the p53 signaling pathway.
Tox21 Assay Protocol Summary: The p53RE-bla cells were dispensed at 4,000 cells/5 ul/well in 1536-well black wall/clear bottom plates using a Multidrop dispenser. After the assay plates were incubated at a 37 C/5% CO2 incubator for 5 hours, 23 nL of compounds dissolved in DMSO, positive controls or DMSO only was transferred to the assay plate by a pin tool. The plates were incubated at 37 C for 16 hours. After 1 uL of LiveBLAzerTM B/G FRET substrate was added using a Flying Reagent Dispenser, the plates were incubated at room temperature for 2 hours, and fluorescence intensity was measured by an Envision plate reader.
% is set by controls: 0 for no effect and ±100 for the full control effect; potency is the fitted concentration of half-maximal effect.

SMILES | Potency | activation
CC(CN1CC(=O)NC(=O)C1)N1CC(=O)NC(=O)C1 (stereo not given) | 11.9 µM (active) | –
O=C(O)CCC(=O)Nc1ccc(S(=O)(=O)Nc2nccs2)cc1 | – | -5.43% [at 34.7 µM]
CC1(C)C(=O)C(C)(C)C1=O | – | 1.4%
CC(=O)Nc1ccc(S(=O)(=O)Nc2cc(C)on2)cc1 | – | -2.61%
CCO[Si](CC(C)C)(OCC)OCC | – | 8.3%
CCCCCCC(O)CO (stereo not given) | – | 0.785%
Cc1cccc(N)n1 | – | -6.62% [at 95.1 µM]
CCCCCCCCCCCC(C)=O | – | -1.25%
Cc1nc2ccc(Cl)cc2[nH]1 | – | -0.849%
CCc1ccc(CC)cc1 | – | 2.74% [at 95.1 µM]
Cc1cc(N)no1 | – | 0.825% [at 95.1 µM]
CCCCCCCCCCCCCC(=O)OCC | – | -2.49%
O=Cc1ccc(C(=O)O)cc1 | – | -2.91% [at 95.1 µM]
Cc1ccc2ccccc2n1 | – | 4.34%
CCCC(=O)CC | – | 2.91% [at 95.1 µM]
CCCc1ccc(O)c(OC)c1 | – | 1.23%
CC(C)(C)C(=O)CC(=O)C(C)(C)C | – | -4.45% [at 95.1 µM]
Clc1cc(Cl)c(Cl)c(Cl)c1Cl | – | -3.29%
C[C@@H]1NC(=O)[C@@H](N)CNC(=O)[C@H](C2CCNC(N)=N2)NC(=O)/C(=C/NC(N)=O)NC(=O)[C@H](CNC(=O)C[C@@H](N)CCCN)NC1=O (stereo not given in full) | inactive | –
NCC1CCC(C(=O)Oc2ccc(CCC(=O)O)cc2)CC1 (stereo not given) | – | 3.7%

SMILES | Potency | activation
COc1ccc2cc(CCC(C)=O)ccc2c1 | – | 2.71% [at 34.7 µM]
Cc1ccc(NC(N)=O)cc1 | – | -2.34% [at 95.1 µM]
CC(=O)SC[C@@H](C)C(=O)N1CCC[C@H]1C(=O)N[C@@H](Cc1ccccc1)C(=O)O | – | -1.27%
O=C1Nc2ccccc2C1=O | – | -4.01%
COC(=O)/C=C(\C)CCC=C(C)C | – | 0.88%
CCOC(=O)CC | – | -2.81%
O=C(O)Cc1ccccc1Oc1ccc(Cl)cc1Cl | – | -1.12%
CCCCc1ccc(Cl)cc1 | – | 0.684%
CN1C(CCl)Nc2cc(Cl)c(S(N)(=O)=O)cc2S1(=O)=O (stereo not given) | – | -2.95%
CCCCCCCC(=O)N(C)C | – | 1.65%
C[C@@H]1CC[C@@]2(OC1)O[C@H]1C[C@H]3[C@@H]4CC[C@H]5C[C@@H](O)CC[C@]5(C)[C@H]4CC(=O)[C@]3(C)[C@H]1[C@@H]2C | – | -2.28% [at 34.7 µM]
CCCCCCCCOCCC#N | – | -2.05%
CCC(C)SSC(C)CC (stereo not given) | – | 6.62%
Cc1ccc(O)c([N+](=O)[O-])c1 | – | 1.48% [at 95.1 µM]
CSC(=O)c1cccc2nnsc12 | – | -2.83%
CCCC[O][Al]([O]CCCC)[O]CCCC | – | 1.67%
CCOC(=O)[C@H](CCc1ccccc1)N[C@H]1CS[C@H](c2cccs2)CN(CC(=O)O)C1=O | – | 1.1%
CN(C)CCc1c[nH]c2ccc(CS(=O)(=O)N3CCCC3)cc12 | – | -2.08%
O=P(O)(O)C(O)(Cc1cccnc1)P(=O)(O)O | – | -2.83%
CC(C)c1cc(C(C)C)cc(C(C)C)c1 | – | -1.32%
